From PubChem BioAssay (NCATS)
Where “and” joins values, the source holds several entries; their conditions need not be identical. Equal entries are not always repeated. Inconclusive results are not listed. Calls of active or inactive are those of the source. Calls follow the shape of the dose curve; as a rule, active = well fitted curve in the direction sought with a large enough effect; inconclusive = small, poorly fitted or top-dose-only effect, or another doubt; inactive = no such curve, though single readings can be large; an effect the other way counts as inactive or inconclusive.

Assays:
[1] = molecular target: Glutathione peroxidase 1 (Homo sapiens) (UniProt P07203); experiment: Primary qHTS Assay for Inhibitors of Recombinant Selenoprotein Glutathione Peroxidase 1 (GPX1) (AID 1845191); also: nearly all actives have a fitted effect of over 65% in size; also: potency is read from the fitted curve at half-maximal effect; as to activity, negative = inhibition: % is scaled to controls: 0 for no effect and ±100 for the full control effect
Glutathione peroxidase 1 (Homo sapiens), sequence (P07203 whole entry, looked up): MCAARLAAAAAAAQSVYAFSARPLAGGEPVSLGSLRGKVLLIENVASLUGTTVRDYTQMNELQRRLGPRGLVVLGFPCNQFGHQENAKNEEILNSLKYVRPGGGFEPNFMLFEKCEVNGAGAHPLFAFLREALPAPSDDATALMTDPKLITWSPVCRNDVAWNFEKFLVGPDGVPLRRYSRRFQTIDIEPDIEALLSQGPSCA
Procedure, shortened: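 GR-coupled readout: NADPH consumption tracked by fluorescence, ex 340/em 450 nm, at t=0 and after 15 min at RT. Final mix 10 nM GPX1, 1 mM GSH, 0.5 mM CHP, 0.5 mM NADPH, 100 nM GR, 0.01% BSA, following 30 min enzyme–compound preincubation.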

[2] = molecular target: Phospholipid hydroperoxide glutathione peroxidase GPX4 (Homo sapiens) (UniProt P36969); experiment: Primary qHTS Assay for Inhibitors of Recombinant Selenoprotein Glutathione Peroxidase 4 (GPX4) (AID 1845192); also: nearly all actives have a fitted effect of over 65% in size; also: potency is read from the fitted curve at half-maximal effect; as to activity change, negative = inhibition: series mostly up to about 50 µM; % is scaled to controls: 0 for no effect and ±100 for the full control effect
Phospholipid hydroperoxide glutathione peroxidase GPX4 (Homo sapiens), sequence (P36969 whole entry, looked up): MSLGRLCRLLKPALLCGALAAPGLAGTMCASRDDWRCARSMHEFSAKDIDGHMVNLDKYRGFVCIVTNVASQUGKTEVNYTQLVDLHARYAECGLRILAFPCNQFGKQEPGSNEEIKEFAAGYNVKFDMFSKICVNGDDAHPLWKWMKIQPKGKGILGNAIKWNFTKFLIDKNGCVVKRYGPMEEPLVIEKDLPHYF
Procedure, shortened: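 Steps: GPX4 plus compound, 30 min RT; add GR/GSH/NADPH master mix; start with cumene hydroperoxide; read 340/450 nm fluorescence at 0 and 15 min. Finals were 200 nM GPX4, 1 mM GSH, 0.5 mM CHP, 0.5 mM NADPH, 100 nM GR.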

[3] = Quantitative High-Throughput drug screen in 47 multiple myeloma cell lines against the NCATS MIPE library collection: FR4_PLB cell viability assay (AID 1918924; also: nearly all actives have a fitted effect of over 35% in size; also: potency is read from the fitted curve at half-maximal effect)
Procedure, shortened: (§1)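 We plated 500 myeloma cells per well, pinned in MIPE 4.0 compounds, and incubated for 48 hours at 37C. ATP was then quantified with CellTiter-Glo, with DMSO and media-only wells defining 100% and 0%.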

[4] = Quantitative High-Throughput drug screen in 47 multiple myeloma cell lines against the NCATS MIPE library collection: EJM_DSMZ cell viability assay (AID 1918926; also: nearly all actives have a fitted effect of over 30% in size)
Procedure, shortened: (§2)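 CellTiter-Glo ATP luminescence gave viability after 48 h compound treatment at 37C of 500 multiple myeloma cells per well. Normalisation used DMSO-only wells as 100% and media-only wells as 0% viability; primary qHTS of approved and investigational drugs.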

[5] = Quantitative High-Throughput drug screen in 47 multiple myeloma cell lines against the NCATS MIPE library collection: ARP1_JJKsccF8 cell viability assay (AID 1918928; also: nearly all actives have a fitted effect of over 40% in size; also: potency is read from the fitted curve at half-maximal effect)
Procedure, shortened: (§3)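 Viability screen: myeloma cells (500/well) incubated 48 h at 37 °C, humidified 5% CO2, with pinned library compounds; CellTiter-Glo added, luminescence read; DMSO wells set 100%, medium-only wells 0%.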

[6] = Quantitative High-Throughput drug screen in 47 multiple myeloma cell lines against the NCATS MIPE library collection: ARD_JJKsccE7 cell viability assay (AID 1918929; also: potency is read from the fitted curve at half-maximal effect)
Procedure, shortened: as §2

[7] = Quantitative High-Throughput drug screen in 47 multiple myeloma cell lines against the NCATS MIPE library collection: JIM3_ECACC cell viability assay (AID 1918963; also: nearly all actives have a fitted effect of over 35% in size; also: potency is read from the fitted curve at half-maximal effect)
Procedure, shortened: as §1

[8] = Quantitative High-Throughput drug screen in 47 multiple myeloma cell lines against the NCATS MIPE library collection: INA6_PLB cell viability assay (AID 1918965; also: nearly all actives have a fitted effect of over 55% in size; also: potency is read from the fitted curve at half-maximal effect)
Procedure, shortened: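 Viability readout: CellTiter-Glo luminescence following 5 min room-temperature incubation with reagent. Prior exposure: 48 h, 37C, humidified 5% CO2, 500 cells per well.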

[9] = Quantitative High-Throughput drug screen in 47 multiple myeloma cell lines against the NCATS MIPE library collection: KMM1_JCRB cell viability assay (AID 1918960); also: nearly all actives have a fitted effect of over 30% in size; also: potency is read from the fitted curve at half-maximal effect
Procedure, shortened: as §3

[10] = Quantitative High-Throughput drug screen in 47 multiple myeloma cell lines against the NCATS MIPE library collection: KHM11_PLB cell viability assay (AID 1918962); also: nearly all actives have a fitted effect of over 35% in size; also: potency is read from the fitted curve at half-maximal effect
Procedure, shortened: as §1

[11] = Quantitative High-Throughput drug screen in 47 multiple myeloma cell lines against the NCATS MIPE library collection: AMO1_DSMZ cell viability assay (AID 1918927; also: nearly all actives have a fitted effect of over 30% in size; also: potency is read from the fitted curve at half-maximal effect)
Procedure, shortened: as §2

[12] = Quantitative High-Throughput drug screen in 47 multiple myeloma cell lines against the NCATS MIPE library collection: Karpas620_DSMZ cell viability assay (AID 1918959); also: nearly all actives have a fitted effect of over 30% in size; also: potency is read from the fitted curve at half-maximal effect
Procedure, shortened: as §1

[13] = Quantitative High-Throughput drug screen in 47 multiple myeloma cell lines against the NCATS MIPE library collection: JIM1_ECACC cell viability assay (AID 1918964; also: potency is read from the fitted curve at half-maximal effect)
Procedure, shortened: as §2

[14] = Quantitative High-Throughput drug screen in 47 multiple myeloma cell lines against the NCATS MIPE library collection: JJN3_DSMZ cell viability assay (AID 1918966; also: nearly all actives have a fitted effect of over 50% in size)
Procedure, shortened: as §2

[15] = Quantitative High-Throughput drug screen in 47 multiple myeloma cell lines against the NCATS MIPE library collection: Delta47_JCRB cell viability assay (AID 1918925; also: nearly all actives have a fitted effect of over 45% in size; also: potency is read from the fitted curve at half-maximal effect)
Procedure, shortened: as §2

[16] = molecular target: Luciferin 4-monooxygenase (Photinus pyralis) (UniProt P08659); experiment: Primary firefly luciferase (FLuc) qHTS assay for identification of artifact compounds. (AID 1845220); also: nearly all actives have a fitted effect of over 60% in size;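 as to activity change, negative = inhibition: series mostly up to about 54 µM; plate controls were DMSO vehicle for no effect and no enzyme for full effect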
Procedure, shortened: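 D-luciferin and ATP (10 uM each, final) in Tris acetate buffer pH 7.6 were incubated with compounds for 15 min at room temperature. The reaction was started with 10 nM Photinus pyralis luciferase and luminescence read after 5 min. Percent inhibition was fitted to a 4-parameter Hill equation.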

[17] = tested on: Nanoluciferase (engineered Oplophorus gracilirostris luciferase); experiment: Primary Nanoluciferase (NLuc) qHTS assay for identification of artifact compounds. (AID 1845222);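 also: series mostly up to about 54 µM; 0% = DMSO and -100% = no enzyme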
Procedure, shortened: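 Diluted conditioned medium from NLuc-expressing S16 cells treated with compounds for 15 min at room temperature, then Nano-Glo substrate added; luminescence read after 5 min. Percent inhibition versus no-enzyme and DMSO controls fitted to 4-parameter Hill equation.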

[18] = Primary redox qHTS assay for identification of artifact compounds. (AID 1845223)
Procedure, shortened: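 Redox-cycling detection via DTT (250 uM final) oxidation coupled to Amplex Red (25 uM)/HRP (250 mU/mL) in HBSS. 15 min preincubation plus 30 min after DTT, room temperature. Ex/Em 525/598 nm; 4-parameter Hill fit against DMSO and 10 uM DA3003.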

CCOc1cc(CC(=O)N[C@@H](CC(C)C)c2ccccc2N2CCCCC2)ccc1C(=O)O
inactive: Potency [1] | Potency [2] | Potency [3] | Potency [4] | Potency [5] | Potency [6] | Potency [7] | Potency [8]

Nc1ncn([C@H]2C[C@H](O)[C@@H](CO)O2)c(=O)n1
active: Potency [6] 0.418 µM | Potency [9] 0.296 µM | Potency [8] 0.0235 µM
inactive: Potency [1] | Potency [2] | Potency [3] | Potency [4] | Potency [10]

Clc1ccc(C(Cn2ccnc2)OCc2ccc(Sc3ccccc3)cc2)c(Cl)c1 (configuration not stated)
active: Potency [11] 20.9 µM | Potency [6] 26.4 µM | Potency [12] 18.7 µM | Potency [9] 20.9 µM | Potency [13] 20.9 µM | Potency [8] 26.4 µM
inactive: Potency [1] | Potency [2]

CC(C)c1ccc2oc3nc(N)c(C(=O)O)cc3c(=O)c2c1
inactive: Potency [3] | Potency [4] | Potency [11] | Potency [6] | Potency [12] | Potency [7] | Potency [13] | Potency [8] | Potency [14]
active: Potency [1] 22.7 µM and 16.3 µM | Potency [2] 12.8 µM and 8.06 µM

COc1c2occc2cc2ccc(=O)oc12
inactive: Potency [1] | Potency [2] | Potency [15] | Potency [4] | Potency [11] | Potency [5] | Potency [9] | Potency [10] | Potency [7] | Potency [13]

S=c1nc[nH]c2nc[nH]c12
active: Potency [5] 2.35 µM | Potency [6] 2.35 µM | Potency [9] 4.69 µM | Potency [7] 16.6 µM | Potency [8] 1.87 µM
inactive: Potency [1] | Potency [2] | Potency [4] | Potency [11] | Potency [12] | Potency [10]

COC(=O)C1=C(C)NC(C)=C(C(=O)OC(C)C)C1c1cccc2nonc12 (configuration not stated)
inactive: Potency [1] | Potency [2] | Potency [4] | Potency [11] | Potency [5] | Potency [6] | Potency [12] | Potency [9] | Potency [13]
active: Potency [15] 2.96 µM | Potency [8] 26.4 µM

CCN(CCO)CCCC(C)Nc1ccnc2cc(Cl)ccc12 (configuration not stated)
inactive: activity change, negative = inhibition [2] -25.1% [at 4.52 µM] and 2.25% [at 4.52 µM] | activity change, negative = inhibition [16] -0.741% [at 6.45 µM] | activity, negative = inhibition [17] -2.86% [at 6.45 µM] | redox activity (% of DA3003) [18] -6.64% [at 6.41 µM] | Potency [3] | Potency [15] | Potency [4] | Potency [5] | Potency [9] | Potency [7] | Potency [13] | Potency [14]

O=C(NCC1CCCCN1)c1cc(OCC(F)(F)F)ccc1OCC(F)(F)F (configuration not stated)
inactive: Potency [1] | Potency [2] | Potency [4] | Potency [14]
active: Potency [15] 8.33 µM | Potency [11] 3.32 µM | Potency [6] 3.72 µM | Potency [12] 1.32 µM | Potency [9] 2.64 µM | Potency [10] 9.35 µM | Potency [7] 8.33 µM | Potency [13] 1.87 µM | Potency [8] 13.2 µM

CC1=C(C(=O)O)N2C(=O)[C@@H](NC(=O)[C@H](N)C3=CCC=CC3)[C@H]2SC1
inactive: Potency [15] | Potency [4] | Potency [5] | Potency [12] | Potency [9] | Potency [10] | Potency [7] | Potency [8]

CC(C)c1nc(CN(C)C(=O)N[C@H](C(=O)N[C@@H](Cc2ccccc2)C[C@H](O)[C@H](Cc2ccccc2)NC(=O)OCc2cncs2)C(C)C)cs1
active: Potency [3] 11.8 µM
inactive: Potency [2] | Potency [16] | outcome [17] | Potency [4] | Potency [12] | Potency [9]

CN(c1nccc(=O)[nH]1)C1CCN(c2nc3ccccc3n2Cc2ccc(F)cc2)CC1
inactive: Potency [2] | Potency [16] | outcome [17] | Potency [3] | Potency [11] | Potency [5] | Potency [6] | Potency [9]
active: Potency [15] 4.69 µM | Potency [8] 23.5 µM
